# KB-V1 MDR tox – kills drug-selected multidrug resistant KB-V1 cells. KB-V1 MDR cells viability, CellTiter-Glo, 72 h. Potency, µM (series often up to 46.1 µM), most hits filed as cytotoxic. 400,000 compounds, 3.4% hits. AID 1347076; also: nearly all actives have a fitted effect of over 60% in size
#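 qHTS viability screen in drug-selected KB-V1 MDR cells: 72 h compound treatment at 37 degrees C, ATP luminescence end point.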
# PINK1 expr mod – modulators of PINK1 expression; PINK1 immunofluorescence, high-content cytometry, 24 h; Potency, µM (doses to about 76.6 µM), usual class: activators; 410,000 compounds, 0.2% hits; active = well fitted activation curve with a large enough effect; inconclusive = small, poorly fitted or top-dose-only effect; cell line not stated here; also: nearly all actives have a fitted effect of over 65% in size
#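 Stable cell line, 250 cells/well, 12 h attachment; compounds pinned at 5 concentrations, 24 h; CCCP control. Fixed with nuclear dye, primary antibodies 12 h at 10 degrees C, secondary plus cell stain; laser-scanning cytometer read.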
# KB-3-1 cytotox – kills parental KB-3-1 adenocarcinoma cells. KB-3-1 viability, CellTiter-Glo ATP luminescence, 72 h. Potency, µM (titrated, usually from 46.1 µM), most hits filed as cytotoxic. 400,000 compounds, 1.4% hits; also: nearly all actives have a fitted effect of over 60% in size
#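 Using CellTiter-Glo luminescence, growth of non-resistant KB-3-1 adenocarcinoma cells is assessed 72 h after pin-tool compound addition at 37 °C. Normalized responses across the concentration series yield fitted curves.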
# SW480 rerep – induces DNA re-replication in SW480 colon adenocarcinoma cells; SW480 DNA re-replication, Hoechst DNA content imaging, 48 h; Potency, µM (highest dose often 46.1 µM), usual class: activators; 340,000 compounds, 1.8% hits; AID 624297; also: nearly all actives have a fitted effect of over 55% in size
#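 SW480 cells exposed to compounds for 48 hr at 37 C, 5% CO2, then Hoechst-stained 40 min. Nuclear DNA content imaged by fluorescence scanning (405 nm excitation, 500-530 nm emission); re-replication scored as increased high-intensity nuclei.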
# MCF10A rereplic – inducers of DNA re-replication in MCF 10A breast cells; MCF 10A DNA re-replication, Hoechst nuclear intensity, 48 h; Potency, µM (highest dose often 46.1 µM), most hits filed as activators; AID 624296; 350,000 compounds, 2.9% hits; also: nearly all actives have a fitted effect of over 50% in size
# 12-LOX inh – blocks human arachidonate 12S-lipoxygenase. AID 1671190. 580,000 compounds, 1.1% hits. P18054. Potency, µM (doses to about 108 µM), hits mostly inhibitors. purified 12hLO, xylenol orange hydroperoxide absorbance
# Target sequence (P18054 whole entry, looked up): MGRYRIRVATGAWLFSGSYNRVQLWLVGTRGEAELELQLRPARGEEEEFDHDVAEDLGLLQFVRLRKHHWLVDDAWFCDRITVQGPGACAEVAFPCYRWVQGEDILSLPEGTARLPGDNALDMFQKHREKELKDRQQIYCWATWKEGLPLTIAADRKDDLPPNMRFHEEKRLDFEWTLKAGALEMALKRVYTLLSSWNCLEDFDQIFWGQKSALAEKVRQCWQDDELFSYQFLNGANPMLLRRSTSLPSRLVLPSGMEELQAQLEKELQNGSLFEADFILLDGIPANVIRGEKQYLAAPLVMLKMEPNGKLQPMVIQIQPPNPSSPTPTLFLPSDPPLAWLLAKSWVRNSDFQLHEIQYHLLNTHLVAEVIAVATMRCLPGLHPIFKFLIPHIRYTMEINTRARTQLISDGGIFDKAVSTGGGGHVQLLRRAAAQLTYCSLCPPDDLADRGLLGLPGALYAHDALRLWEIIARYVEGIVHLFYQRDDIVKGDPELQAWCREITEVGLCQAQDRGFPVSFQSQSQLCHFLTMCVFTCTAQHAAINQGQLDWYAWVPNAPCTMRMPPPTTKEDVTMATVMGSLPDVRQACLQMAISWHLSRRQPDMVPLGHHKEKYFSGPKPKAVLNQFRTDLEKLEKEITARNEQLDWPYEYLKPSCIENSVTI
#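 Purified human 12hLO at 150 nM in 25 mM Hepes, 0.01% Triton X-100, pH 7.0, preincubated 15 min at room temperature with compound. Reaction started with 40 uM arachidonic acid, 30 min at room temperature. Hydroperoxide measured by Fe-xylenol orange, 573/405 nm absorbance ratio.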
# Hits are given with their value; i = inactive; ? = inconclusive; nt = no result shown; ! = not confirmed by another sample; [ ] = another dose, or the depositor's remark. Hits are enriched below; roughly 5.8% of the tested compounds scored in any of these assays. Unless noted, calls follow the shape of the dose curve; as a rule, active = well fitted curve in the direction sought with a large enough effect; inconclusive = small, poorly fitted or top-dose-only effect, or another doubt; inactive = no such curve, though single readings can be large; an effect the other way counts as inactive or inconclusive.
SMILES,KB-V1 MDR tox,PINK1 expr mod,KB-3-1 cytotox,SW480 rerep,MCF10A rereplic,12-LOX inh
CN(C)CCCOC(=O)N1c2ccccc2C=Cc2ccccc21,i,i,26µM,i,i,i
COc1cc(OC)cc(C2=Cc3ccc(OC)cc3C(CC(C)=O)N2c2ccc(C#CC3(O)CCCCC3)cc2)c1 (stereo unspecified),i,i,?,nt,nt,?
COCCN=C1NN=C(c2cc(C)n(CC3CCCO3)c2C)CS1 (stereo unspecified),i,i,i,i,i,i
Cc1cc(=O)n2[nH]c(-c3ccc(C(C)(C)C)cc3)cc2n1,15µM,i,?,i,?,i
COc1cc2c(cc1O)CC[C@@H]1[C@@H]2CC[C@]2(C)[C@@H](O)CC[C@@H]12,5.8µM,i,1.6µM,3.3µM,?,nt
CSc1nccc(-c2nn(-c3ccc(C)cc3)ccc2=O)n1,2.9µM,i,5.2µM,13µM,8.2µM,i
CCSc1nsc(NC(=O)Nc2ccc(F)cc2F)n1,14.6µM,22.4µM,?,i,?,nt
COC(=O)c1cc2c(ccn2-c2ccc(F)cc2)n1Cc1cccc(OC)c1,13µM,i,i,?,?,i
O=C(N/N=C/c1ccc([N+](=O)[O-])cc1)c1ccc(COc2ccccc2-c2ccccc2)cc1,16µM,i,?,i,i,i
Cc1cccc(C)c1OCC(=O)NCc1nnc(SCC(=O)NC2CCCCC2C)n1C (stereo unspecified),i,i,i,i,i,7.08µM
CC(=O)n1cc([C@@H]2C=C(C(=O)O)O[C@H](OCc3ccc(CO)cc3)C2)c2ccccc21,i,i,i,?,?,?
COc1cccc(/C(O)=C/c2nc3ccc(C(=O)NCCc4ccc(Cl)cc4)cc3[nH]c2=O)c1,?,i,20.6µM,11.6µM,8.2µM,i
O=C(NCCCNC(=O)c1c(F)cccc1F)c1c(F)cccc1F,i,i,?,i,i,i
O=C(Cc1cccs1)N/N=C\c1ccc([N+](=O)[O-])s1,i,?,i,i,?,i
CC(C#N)CN(C)C(=O)/C=C/c1ccsc1 (stereo unspecified),nt,nt,nt,nt,nt,i
COc1ccc(Cl)cc1NC(=O)c1nc2ccccc2nc1N1CCCCC1,nt,nt,nt,nt,nt,i
CCOc1ccc(S(=O)(=O)N(C)C)cc1-c1nc2c(C(C)(C)C)nn(C)c2c(=O)[nH]1,?,nt,i,i,?,i
CN(C)S(=O)(=O)c1ccc(N2CCCC2)c(C(=O)Nc2ccc(F)cc2F)c1,i,i,i,i,i,?
CCC1=Nc2cc(C(=O)NCCN(CC)CC)ccc2Sc2ccccc21,i,i,i,nt,nt,i
COc1ccc2[nH]cc(CCNc3cc(-c4ccccc4Cl)ncn3)c2c1,nt,i,nt,nt,nt,16µM
COc1ccc2sc3c(=O)[nH]c4ccccc4c3c2c1,?,i,?,i,?,i
O=C(O)Cc1sc(N/N=C\c2ccccc2)nc1-c1ccccc1,i,i,i,i,i,45µM
COc1ccc(S(=O)(=O)N2CCN(Cc3ccco3)CC2)cc1,i,i,i,i,i,2.5µM
Clc1ccccc1OCCN1CCC(Cc2ccccc2)CC1,i,i,i,i,?,?
O=c1c2cc(Br)ccc2[nH]c(=S)n1Cc1ccccn1,16.4µM,i,i,i,i,i
SMILES,KB-V1 MDR tox,PINK1 expr mod,KB-3-1 cytotox,SW480 rerep,MCF10A rereplic,12-LOX inh
CCSc1oc(-c2ccco2)nc1S(=O)(=O)c1ccc(F)cc1,16.4µM,i,i,i,i,28.2µM!
CCCCc1ccc(-c2csc(/C(C#N)=C\c3ccco3)n2)cc1,i,i,i,?,18µM,?
COc1ccc(CN2CCOCC2)cc1Br,i,i,i,i,i,i
O=C(NCc1cccnc1)C1CC(c2ccc(Cl)c(Cl)c2)=NO1 (stereo unspecified),?,i,?,i,9.2µM,i
S=C1NC2=C(CCC/C2=C\c2ccc(Cl)cc2)C(c2ccc(Cl)cc2)N1 (stereo unspecified),i,i,i,i,i,25µM
COC(=O)CC1(C(=O)OC)Oc2ccc(Br)cc2C(=O)N1c1cccc(Cl)c1Cl (stereo unspecified),5.17µM,i,?,18.4µM,?,i
CC(C)n1cnnc1-c1nn(C)c2c1CN(C(=O)CC1CCCC1)CC2,nt,nt,nt,nt,nt,i
Cc1nn(-c2ccccc2)nc1CNC(=O)CC(C)(C)C,i,i,i,i,i,i
COc1ccc(NC(=O)CSc2nc3cc(C)[nH]c3c(=O)n2C)cc1Cl,nt,nt,nt,nt,nt,i
COc1cc(C(=O)/C=C/Nc2ccc(NC(C)=O)cc2)cc(OC)c1OC,21µM,i,i,i,13µM,i
CC(C)Oc1ccc(Br)cc1/C=N\NC(N)=S,?,i,i,i,?,40µM
CCCCc1ccc(NC(=S)NCc2cccc(OC)c2)cc1,i,?,i,?,?,?
CCCCCOC(=O)Nc1nnc(CCCCC)s1,i,i,i,i,i,i
CCCc1cc(-c2ccc(O)c(OCC)c2)c(C#N)c(N)n1,?,i,?,i,i,?
N#Cc1c(-c2ccc(Cl)cc2)n(O)c2ccccc12,3.66µM,35.5µM,7.31µM,8.2µM,3.66µM,nt
CCOC(=O)C1=C(Nc2ccc(OC)cc2)C(N)=NC1=N,1.8µM,i,?,nt,nt,i
CC1=CN2C(=N)/C(=C/c3ccc([N+](=O)[O-])o3)C(=O)N=C2S1,i,?,i,16.4µM,?,44.7µM
Cc1cc(Cl)ccc1NC(=O)C1CC2CCC1C2 (stereo unspecified),nt,nt,nt,nt,nt,i
CC1(C)CC(=O)C2=C(C1)N(c1ccccc1)C(N)=C(C#N)C2c1ccccc1 (stereo unspecified),i,i,i,i,i,i
O=C(O)CC(NCc1ccccc1)c1ccccc1 (stereo unspecified),nt,nt,nt,nt,nt,i
CC1(C)CC(=O)C2=C(C1)Nc1ccccc1S2,i,i,i,?,?,25.1µM
N#Cc1cccc(NC(=O)N[C@H]2[C@H](O)[C@@H](N3CCC(Cc4ccccc4)CC3)[C@@H]3OC[C@H]2O3)c1,nt,nt,nt,nt,nt,44.7µM
Cc1cc(N2CCN(C(c3ccccc3)c3ccccc3)CC2)n2ncnc2n1,?,i,i,i,?,?
COc1cccc(/C=N/Nc2snc(SC)c2C#N)c1O,16µM,13µM,13µM,i,i,i
CCOC(=O)c1cnc2ccc(OC)cc2c1NCCc1ccccc1,nt,i,nt,nt,nt,?
CC12CC3(C)CC(C(=O)O)(C1)CC(C(=O)O)(C2)C3,nt,nt,nt,nt,nt,i
Cc1ccc(-n2nnnc2Sc2ccc(S(=O)(=O)NCCN(C)C)cc2[N+](=O)[O-])cc1,?,i,i,8.2µM,?,i
COc1cccc2cc(C(=O)C3=C(O)C(=O)N(CCN(C)C)C3c3ccc(F)cc3)oc12 (stereo unspecified),i,i,i,8.2µM,5.8µM,i
Cc1nn(-c2ccccc2)c2sc(C(=O)N(CC(=O)NC(C)(C)C)Cc3ccco3)cc12,?,i,?,i,18µM,i

# Screening results (PubChem BioAssay)
